Among all 51,000 sequences or so, about 3,800 (7.5%) were called active. This is one part of a sample in which actives are shown more often than they occur. Rule as the data show it: active = GI50 up to about 1.1 µM and inactive = higher. Potency and affinity values are given separately.
What follows are substances tested on A498.

Row | Substance | GI50
1 | [Bis(aminomethyl)pentamethylenesilane]tetrachloropaltinum(IV), CHEMBL2146204 | 0.132 µM
2 | mu-(1,7-nanodiamine-N,N')bis-(cis-aminedichloroplatimum (II)), CHEMBL2146215 | 66.5 µM
3 | [Bis(aminomethyl)pentamethylenesilane]dichloropaltinum(II), CHEMBL2146202 | 0.279 µM
4 | [Bis(aminomethyl)tetramethylenesilane]dichloropaltinum(II), CHEMBL2146205 | 32.8 µM
5 | [Bis(aminomethyl)dimethylsilane]tetrachloroplatinum(IV), CHEMBL2146190 | 15.5 µM
6 | [Bis(aminomethyl)tetramethylenesilane]tetrachloropaltinum(IV), CHEMBL2146189 | 1.64 µM
7 | CISPLATIN, CHEMBL11359 | 8.24 µM
